Source: PubChem BioAssay (Tox21)
Inconclusive results are not listed. The source made the active and inactive calls. Calls come from the whole dose curve; as a rule, active = well fitted curve in the direction sought with a large enough effect in the repeat runs; inconclusive = weak or mixed curves; inactive = no such curve, though single readings can be large; an effect the other way counts as inactive or inconclusive.

Legend:
[1] = biological target: Cytochrome P450 2C19 (Homo sapiens) (UniProt P33261); experiment: Cytochrome P450 Family 2 Subfamily C Member 19 (CYP2C19) small molecule antagonists: luciferase reporter qHTS assay (AID 1671197); conditions: P450-Glo CYP2C19 enzyme, luciferin luminescence, 1 h; series mostly up to 115 µM; note: nearly all actives have a fitted effect of over 65% in size
In short: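 Inhibition of CYP2C19 was scored from loss of luminescence in a P450-Glo proluciferin substrate assay, NADPH-started and run 1 h at 37C, with ketoconazole as positive control.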

[2] = biological target: Cytochrome P450 2C9 (Homo sapiens) (UniProt P11712); experiment: Cytochrome P450 Family 2 Subfamily C Member 9 (CYP2C9) small molecule antagonists: luciferase reporter qHTS assay (AID 1671198); conditions: P450-Glo CYP2C9 enzyme assay, luciferin luminescence; series mostly up to 115 µM; note: nearly all actives have a fitted effect of over 50% in size
In short: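 Enzyme-substrate mix preincubated with compound 10 min at room temperature; reaction started with NADPH regeneration solution, 1 h 37C. Luminescent luciferin product read after 20 min detection reagent.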

[3] = biological target: Cytochrome P450 1A2 (Homo sapiens) (UniProt P05177); experiment: Cytochrome P450 Family 1 Subfamily A Member 2 (CYP1A2) small molecule antagonists: luciferase reporter qHTS assay (AID 1671199); conditions: P450-Glo CYP1A2 enzyme, luciferin luminescence, 1 h; series mostly up to 115 µM; note: nearly all actives have a fitted effect of over 50% in size
In short: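 Human CYP1A2 activity measured with a P450-Glo proluciferin substrate; compounds in DMSO preincubated 10 min at room temperature with enzyme-substrate mix, then NADPH regeneration system added for 1 h. Luciferin detection reagent, 20 min, luminescence read.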

[4] = biological target: Voltage-gated inwardly rectifying potassium channel KCNH2 (Homo sapiens) (UniProt Q12809); experiment: Human Ether-a-go-go-Related Gene (hERG) channel small molecule antagonists: fluorescence cell-based qHTS assay (AID 1671200); conditions: hERG-U2OS cells, FluxOR thallium flux fluorescence; series mostly up to 76.8 µM; note: nearly all actives have a fitted effect of over 50% in size
In short: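 First, 1000 cells per well are seeded and cultured overnight at 37 C. Next, FluxOR II dye is loaded for 1 h at room temperature, protected from light. After 10 more minutes, stimulus is added and fluorescence is read.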

[5] = biological target: Cytochrome P450 3A4 (Homo sapiens) (UniProt P08684); experiment: Cytochrome P450 Family 3 Subfamily A Member 4 (CYP3A4) small molecule antagonists: luciferase reporter qHTS assay (AID 1671201); conditions: P450-Glo CYP3A4 enzyme, luciferin luminescence, 1 h; series mostly up to 115 µM; note: nearly all actives have a fitted effect of over 50% in size
In short: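 Enzyme and proluciferin substrate are mixed with test chemicals for 10 min, then NADPH regeneration system drives turnover for 1 h at room temperature. A detection reagent halts the reaction; luminescence after 20 min gives relative activity.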

Measured: Potency
Potency is the fitted concentration of half-maximal effect.

Chain of Cytochrome P450 2C19 (Homo sapiens) (P33261 whole entry, looked up): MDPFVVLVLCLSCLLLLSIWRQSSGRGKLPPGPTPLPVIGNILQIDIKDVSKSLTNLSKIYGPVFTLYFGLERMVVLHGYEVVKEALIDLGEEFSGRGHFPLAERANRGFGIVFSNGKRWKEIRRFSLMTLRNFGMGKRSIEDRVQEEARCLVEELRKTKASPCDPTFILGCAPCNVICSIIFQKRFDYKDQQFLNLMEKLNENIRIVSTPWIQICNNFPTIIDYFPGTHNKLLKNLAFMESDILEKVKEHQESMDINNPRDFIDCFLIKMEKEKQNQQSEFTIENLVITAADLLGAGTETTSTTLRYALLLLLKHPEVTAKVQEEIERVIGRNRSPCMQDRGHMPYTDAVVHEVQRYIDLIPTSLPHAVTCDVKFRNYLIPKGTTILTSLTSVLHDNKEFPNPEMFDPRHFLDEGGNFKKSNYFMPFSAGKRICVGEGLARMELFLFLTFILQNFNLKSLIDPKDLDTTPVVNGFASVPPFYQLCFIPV
Chain of Cytochrome P450 3A4 (Homo sapiens) (P08684 whole entry, looked up): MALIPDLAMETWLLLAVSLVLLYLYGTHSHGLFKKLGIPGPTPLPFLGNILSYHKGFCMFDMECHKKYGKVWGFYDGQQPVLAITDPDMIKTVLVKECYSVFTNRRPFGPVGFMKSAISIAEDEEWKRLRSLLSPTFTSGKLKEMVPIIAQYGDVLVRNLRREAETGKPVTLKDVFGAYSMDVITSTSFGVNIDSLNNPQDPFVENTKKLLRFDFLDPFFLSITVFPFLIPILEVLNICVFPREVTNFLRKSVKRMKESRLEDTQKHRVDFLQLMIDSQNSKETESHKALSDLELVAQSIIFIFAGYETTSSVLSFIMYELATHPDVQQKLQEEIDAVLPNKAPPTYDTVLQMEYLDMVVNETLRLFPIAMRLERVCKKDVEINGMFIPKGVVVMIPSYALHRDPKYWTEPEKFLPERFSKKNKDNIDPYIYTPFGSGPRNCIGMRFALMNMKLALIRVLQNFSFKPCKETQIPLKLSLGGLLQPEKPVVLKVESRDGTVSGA
Chain of Voltage-gated inwardly rectifying potassium channel KCNH2 (Homo sapiens) (Q12809 whole entry, looked up): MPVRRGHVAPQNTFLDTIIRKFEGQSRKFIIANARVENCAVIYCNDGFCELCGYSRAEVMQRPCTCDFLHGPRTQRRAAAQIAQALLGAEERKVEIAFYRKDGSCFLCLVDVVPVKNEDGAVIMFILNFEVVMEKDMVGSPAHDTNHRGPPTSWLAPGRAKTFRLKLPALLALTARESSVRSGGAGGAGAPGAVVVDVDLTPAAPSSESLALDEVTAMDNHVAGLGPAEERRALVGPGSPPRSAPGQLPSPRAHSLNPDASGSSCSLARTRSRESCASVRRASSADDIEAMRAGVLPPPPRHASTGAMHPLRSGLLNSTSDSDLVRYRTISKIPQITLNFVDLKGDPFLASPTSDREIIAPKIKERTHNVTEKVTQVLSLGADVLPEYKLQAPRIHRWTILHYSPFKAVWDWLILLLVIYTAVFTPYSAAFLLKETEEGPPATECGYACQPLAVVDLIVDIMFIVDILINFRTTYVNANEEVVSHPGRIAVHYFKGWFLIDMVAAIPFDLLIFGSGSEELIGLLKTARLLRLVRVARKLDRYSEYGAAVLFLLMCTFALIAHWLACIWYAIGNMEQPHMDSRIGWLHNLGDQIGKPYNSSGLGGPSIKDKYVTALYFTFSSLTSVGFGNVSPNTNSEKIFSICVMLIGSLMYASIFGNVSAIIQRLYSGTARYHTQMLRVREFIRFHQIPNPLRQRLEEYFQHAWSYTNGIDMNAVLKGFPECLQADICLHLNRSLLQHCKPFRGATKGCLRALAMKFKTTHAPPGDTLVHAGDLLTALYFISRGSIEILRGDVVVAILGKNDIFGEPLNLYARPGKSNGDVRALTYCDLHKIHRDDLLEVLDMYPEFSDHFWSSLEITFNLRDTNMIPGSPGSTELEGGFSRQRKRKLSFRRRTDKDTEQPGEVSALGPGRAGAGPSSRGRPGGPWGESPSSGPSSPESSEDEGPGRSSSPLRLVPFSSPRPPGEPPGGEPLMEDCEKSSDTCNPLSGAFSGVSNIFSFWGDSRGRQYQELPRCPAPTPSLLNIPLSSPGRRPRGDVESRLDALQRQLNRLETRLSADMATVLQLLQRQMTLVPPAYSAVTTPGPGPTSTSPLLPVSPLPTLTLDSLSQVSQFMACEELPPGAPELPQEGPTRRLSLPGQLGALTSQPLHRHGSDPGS
Chain of Cytochrome P450 1A2 (Homo sapiens) (P05177 whole entry, looked up): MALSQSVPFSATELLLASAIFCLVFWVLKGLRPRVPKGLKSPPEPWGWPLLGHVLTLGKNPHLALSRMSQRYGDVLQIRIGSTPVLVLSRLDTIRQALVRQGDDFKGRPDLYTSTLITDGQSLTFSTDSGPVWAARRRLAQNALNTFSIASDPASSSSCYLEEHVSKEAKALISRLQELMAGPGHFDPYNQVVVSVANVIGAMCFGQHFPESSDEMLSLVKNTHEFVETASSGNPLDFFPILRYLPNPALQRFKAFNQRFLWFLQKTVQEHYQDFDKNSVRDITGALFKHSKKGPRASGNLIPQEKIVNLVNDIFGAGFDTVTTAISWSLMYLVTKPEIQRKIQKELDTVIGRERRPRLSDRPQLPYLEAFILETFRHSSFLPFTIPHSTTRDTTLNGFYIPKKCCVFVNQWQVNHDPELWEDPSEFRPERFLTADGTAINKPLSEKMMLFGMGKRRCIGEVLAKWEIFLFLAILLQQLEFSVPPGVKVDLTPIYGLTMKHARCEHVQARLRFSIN
Chain of Cytochrome P450 2C9 (Homo sapiens) (P11712 whole entry, looked up): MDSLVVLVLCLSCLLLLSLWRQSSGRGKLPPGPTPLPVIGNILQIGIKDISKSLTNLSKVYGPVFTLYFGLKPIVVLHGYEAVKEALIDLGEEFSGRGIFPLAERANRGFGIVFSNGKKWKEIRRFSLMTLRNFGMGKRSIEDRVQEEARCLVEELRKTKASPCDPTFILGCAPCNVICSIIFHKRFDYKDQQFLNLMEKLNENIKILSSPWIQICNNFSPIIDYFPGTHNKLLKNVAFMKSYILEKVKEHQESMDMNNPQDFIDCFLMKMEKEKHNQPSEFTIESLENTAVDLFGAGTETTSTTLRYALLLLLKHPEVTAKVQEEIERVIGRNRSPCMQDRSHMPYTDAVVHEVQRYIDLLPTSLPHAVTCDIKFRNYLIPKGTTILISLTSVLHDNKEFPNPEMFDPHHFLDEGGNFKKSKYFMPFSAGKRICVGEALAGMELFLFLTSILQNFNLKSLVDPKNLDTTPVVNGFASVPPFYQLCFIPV

CCOc1cc(OCC)c(C(=O)CCC(=O)O)cc1OCC
inactive: [1] | [2] | [3] | [4] | [5]

Cc1ncsc1CCO
inactive: [1] | [2] | [3] | [4] | [5]

C=CC(=O)OCCOC(=O)CCC(=O)O
active: [5] 31.7 µM
inactive: [1] | [2] | [4]

O=C(O)[C@@H]1[C@H]2C[C@H]3c4[nH]c5ccccc5c4CCN3C[C@@H]2CC[C@@H]1O
active: [1] 8.71 µM
inactive: [2] | [3] | [4] | [5]

CC(=O)CC(=O)c1ccccc1
active: [1] 31.9 µM | [2] 35.8 µM | [3] 40.2 µM | [5] 63.7 µM
inactive: [4]

O=[N+]([O-])c1cc[n+]([O-])cc1
active: [1] 35.6 µM | [2] 39.9 µM | [3] 31.7 µM | [5] 63.3 µM
inactive: [4]

CCCCCc1ccc(N)cc1
inactive: [4]
active: [1] 6.33 µM | [2] 28.3 µM | [3] 28.3 µM | [5] 31.7 µM

C=CC(C)(CCC=C(C)C)OC(=O)c1ccccc1 (stereo not drawn)
active: [1] 15.9 µM | [2] 17.8 µM | [3] 39.9 µM | [5] 31.7 µM

CCCCCOC(=O)COc1cc(N2C(=O)C3=C(CCCC3)C2=O)c(F)cc1Cl
active: [1] 25.2 µM | [2] 5.64 µM | [3] 31.7 µM | [5] 6.33 µM

CC[C@H](C)[C@H](N)C(=O)O
inactive: [1] | [2] | [3] | [4] | [5]

CCCCCCCCCCCCC(=O)O
inactive: [2] | [4] | [5]
active: [1] 71.3 µM

N[C@H]1C(O)O[C@H](CO)[C@H](O)[C@@H]1O (stereo partly drawn)
inactive: [1] | [2] | [3] | [5]

CC/C(=C\C(=N/O)C(N)=O)C(C)[N+](=O)[O-] (stereo not drawn)
inactive: [1] | [2] | [3] | [4] | [5]

CC(C)(C)c1cc(CO)cc(C(C)(C)C)c1O
inactive: [3] | [4]
active: [1] 25.7 µM | [2] 32.3 µM | [5] 36.3 µM

CN1CCC(=C2c3ccccc3C=Cc3ccccc32)CC1
inactive: [2] | [3] | [5]
active: [1] 24.5 µM

COc1ccccc1OC(=O)Oc1ccccc1OC
active: [1] 9.77 µM | [3] 4.56 µM
inactive: [2] | [4] | [5]

COc1cc(C(C)(C)C)c(O)c(C(C)(C)C)c1
active: [1] 35.6 µM | [2] 22.4 µM | [3] 39.9 µM | [5] 35.6 µM

CCCCCCCCCCCCCCCC(=O)OC/C=C(C)/C=C/C=C(C)/C=C/C1=C(C)CCCC1(C)C
active: [1] 39.9 µM | [2] 35.6 µM
inactive: [4]

COCCO
inactive: [1] | [2] | [3] | [4] | [5]

Cn1c(NCCN(CCO)CCCc2ccc([N+](=O)[O-])cc2)cc(=O)n(C)c1=O
inactive: [1] | [2] | [3] | [5]

O=C(O)C1CCC(C(=O)O)CC1 (stereo not drawn)
inactive: [1] | [2] | [3] | [4] | [5]

N#CCc1cccc(C(F)(F)F)c1
inactive: [1] | [2] | [4] | [5]

Cc1ccc2c(ccc3ccccc32)c1
inactive: [4] | [5]
active: [1] 35.7 µM | [2] 35.7 µM | [3] 3.18 µM

CCOC(=O)CC(C)C
inactive: [1] | [2] | [3] | [4] | [5]

C=C(C)C(=O)OCCOc1ccccc1
inactive: [4] | [5]
active: [1] 31.7 µM | [2] 35.6 µM | [3] 25.2 µM

CC(=O)O[C@@H]1C(=O)O[C@@H]2[C@H]1OC(=O)[C@@H]2OC(C)=O
inactive: [1] | [2] | [4] | [5]

CCN(CC)C(C)=O
inactive: [1] | [2] | [4] | [5]

CC(=O)N(O)CCCCCNC(=O)CCC(=O)N(O)CCCCCNC(=O)CCC(=O)N(O)CCCCCN
active: [3] 24.5 µM
inactive: [1] | [2] | [4] | [5]

OCCC1CCCCN1 (stereo not drawn)
inactive: [1] | [2] | [3] | [4] | [5]

Oc1ccc(Cc2ccccc2)cc1
inactive: [4] | [5]
active: [1] 20.8 µM | [2] 65.7 µM

NC(N)=NN=C(/C=C/c1ccc([N+](=O)[O-])o1)/C=C/c1ccc([N+](=O)[O-])o1
active: [1] 3.89 µM | [2] 24.5 µM | [4] 2.39 µM

CCCCCCCCCCCCCCC1CO1 (stereo not drawn)
inactive: [1] | [2] | [4] | [5]
